Compound activity (PubChem BioAssay)
VACV Venus inh: inhibitors of vaccinia virus (Venus reporter); Vaccinia virus Venus reporter expression, fluorescence; 0.46% of 330,000 active; Potency, µM (titrated, usually from 36.5 µM), for inactives: at the top dose activity change, negative = inhibition, hits mostly inhibitors; calls by dose curve; tested in A549 cells; further: potency means the concentration at half of the fitted maximal effect; nearly all actives have a fitted effect of over 30% in size
Sm TGR block: blocks Schistosoma mansoni thioredoxin glutathione reductase | Q962Y6 | Potency, µM (series often up to 114 µM), for inactives: at the highest dose activity change, negative = inhibition, hits mostly inhibitors | purified TGR, DTNB reduction, TNB absorbance 405 nm | 3% of 360,000 active; further: potency means the concentration at half of the fitted maximal effect; nearly all actives have a fitted effect of over 60% in size
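TGR 20 nM + NADPH 100 uM (dispensed conc.), cpd preinc 15 min RT; start with NADPH (500 uM addition) then DTNB (15 mM addition). Kinetic TNB absorbance, 405 nm filter. Four-parameter Hill fit across titration.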
FMDV inh: foot and mouth disease virus antiviral activity; 1.2% of 410,000 active; FMDV antiviral cell-based qHTS; AID 1159524; Potency, µM (doses to about 57.9 µM), for the others: at the top dose activity change, negative = inhibition, actives largely listed as inhibitors; calls by dose curve; tested in HEK293T cells; further: read-out not given here; potency means the concentration at half of the fitted maximal effect; nearly all actives have a fitted effect of over 45% in size
Vaccinia mCherry: vaccinia inhibition (mCherry reporter); 0.63% of 310,000 active; Potency, µM (doses to about 36.5 µM), for the others: top-dose activity change, negative = inhibition, most hits filed as inhibitors; Vaccinia virus mCherry reporter infection, fluorescence; calls by dose curve; tested in A549 cells; further: potency means the concentration at half of the fitted maximal effect; nearly all actives have a fitted effect of over 35% in size
HCV inhibitor: blocks hepatitis C virus; Huh7.5.1 HCVcc-Cre infection, luciferase reporter, 44 h; Potency, µM (titrated, usually from 41.8 µM), for the others: at the highest dose activity change, negative = inhibition, hits mostly inhibitors; 3.4% of 340,000 active; AID 651820; further: potency means the concentration at half of the fitted maximal effect
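HCVcc-Cre virus at an moi near 0.5 was added right after compound to cells cultured 4 h from seeding (1,000 cells/well). Luciferase activity was determined 44 h later, 15 min after substrate addition at RT.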
HCMV inh: inhibitors of human cytomegalovirus; 4.5% of 410,000 active; activity change, negative = inhibition, % at 57.5 µM; HFF cells, HCMV-luciferase reporter, 72 h; stronger effect = lower value; in the data active means activity change below about -60%; inconclusive means no clear call, values can overlap the other calls; inactive means above about -39%
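Inhibition of viral replication was scored as loss of reporter luminescence in HFFs infected with HCMV-luciferase (MOI 1 PFU/cell) for 72 h; compounds tested at 2 doses, normalized to buffer and Salinomycin controls.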
* = called active by the depositor; i = inactive; ? = inconclusive; . = not tested or not shown; ! = not confirmed by another sample; [ ] = dose if it differs, or a comment. This is a sample that favours compounds with a hit; in the whole collection about 9.3% have one here. Unless noted, the call rests on the fitted dose curve; in most records, active means well fitted curve in the direction sought with a large enough effect; inconclusive means small, poorly fitted or top-dose-only effect, or another doubt; inactive means no such curve, though single readings can be large; an effect the other way counts as inactive or inconclusive. On the % scale 0 is the no-effect control and ±100 the full control effect.

SMILES	VACV Venus inh	Sm TGR block	FMDV inh	Vaccinia mCherry	HCV inhibitor	HCMV inh
CCCNC(=O)CNC(=O)c1ccccc1OCC(=O)Nc1ccc(Br)cc1	-14%	.	.	-11%	.	.
CCOC(=O)c1sc(NC(=O)CSc2nnc(Cc3ccccc3)o2)c(C#N)c1C	12%	-4%	32µM*	.	15%	.
COc1c(O)cc2oc(-c3ccc(O)cc3)cc(=O)c2c1O	-22%	-3%	-14%	-24%	7%	188
Cc1cc(C)cc(NC(=O)CSc2nc3c([nH]c4ccccc43)c(=O)n2-c2ccc(F)cc2)c1	-4%	3%	0%	-14%	.	-88*
COc1ccc(CNC(=S)Nc2ccc(OC)cc2)cc1	-11%	37%	39%	-10%	0%	20
CCOC(=O)C1(Cc2cccc(OC)c2)CCN(C/C=C/c2ccc(OC)cc2)CC1	-13%	1%	14µM*	-21%	8.9µM*	?
O=C(CSc1n[nH]c(=O)n1C1CC1)Nc1ccc(F)c(Cl)c1	-10%	.	-6%	i	-6%	32
Cc1ccc2nc(-c3ccc(NS(C)(=O)=O)cc3)cc(-c3ccccc3)c2c1	.	0%	-27%	.	?	-10
CCOC(=O)N/N=C/c1ccc(N(CC)CC)cc1O	?	-1%	32%	?	3.5µM*	24
CC(C)[C@H](N)C(=O)OCCOCn1cnc2c(=O)[nH]c(N)nc21	-17%	?	-11%	i	0.5µM*!	-6
CCN(CC)S(=O)(=O)c1ccc(NC(=O)CC(NC(C)=O)c2ccccc2)cc1 (stereo unspecified)	-14%	-2%	14%	-9%	14%	-81*
CN(C)c1cc[n+](CC(=O)Nc2ccc(Oc3ccccc3)cc2)cc1	-26%	7%	-17%	-9%	?	-98*
CC(C)Sc1nc2c(c(=O)[nH]c(=O)n2C)n1CCc1ccccc1	-19%	-23%[11.4 µM]	-24%	.	8%	-26
CC1(C)CC(=O)N(CC(=O)NCc2ccc(F)cc2)c2ccccc2S1(=O)=O	-4%	-10%	-23%	-6%	1%	20
CCOC(=O)C1CCCN(S(=O)(=O)c2cnc(Cl)c(Br)c2)C1 (stereo unspecified)	.	32µM*	-3%	.	?	?
CCc1c(-c2cccc(OC)c2)ncn1Cc1cccc(-c2ccccc2)c1	?	.	32µM*	-18%	.	?
Cc1nc2ccccc2nc(C)c1=NOCc1cccc(Cl)c1	?	2%	-23%	?	2%	71
O=C(N/N=C/c1ccc(OC(F)F)cc1OC(F)F)c1ccc(Br)cc1	.	9%	15%	.	?	-38
O=c1cc(C(Cl)(Cl)Cl)oc2c1ccc1ccccc12	-29%	-35%	14µM*	?	?	-105*
CCc1cc(=O)oc2c(C)c(OC(C)C(=O)NCCCN3CCOCC3)ccc12 (stereo unspecified)	.	-4%	5%	.	-9%	-20
Cc1occc1C(=O)Nc1cccc(-c2nc(CNC(=O)c3cc(-c4ccccc4)n[nH]3)c(C)o2)c1	-23%	.	-1%	-24%	.	.
Cc1ccc(NC(=O)COc2ccc(-c3nn(C)c(=O)c4ccccc34)cc2)cc1	?	-6%	?	?	.	-7
CCOc1ccc(NC(=O)c2cccc(S(=O)(=O)Nc3c(C)n(C)n(-c4ccccc4)c3=O)c2)cc1	.	.	-7%	.	13%	-34
Cc1ccc(S(=O)(=O)N[C@@H](Cc2ccccc2)C(=O)CCl)cc1	?	11µM*	32µM*	-14%	-15%	21
N#Cc1cccc(S(=O)(=O)NCC(=O)OCC(=O)NCc2ccccc2)c1	.	2%	-1%	.	3%	-9
COC(=O)C1(Cc2cc(-c3ccc(Cl)cc3)no2)CCN(C(=O)OC(C)(C)C)CC1	-21%	15%	-28%	i	1µM*	-2
NC(=S)NN=C1CCC(C2CCCCC2)CC1 (stereo unspecified)	-7%	.	-18%	-27%	?	-80*
O=C1CCCc2nc(N3CCN(c4ccccc4)CC3)ncc21	.	6%	2%	.	16%	-9
COc1cc2c(cc1OC)C(COc1ccc(F)cc1)NCC2 (stereo unspecified)	.	-28%	-24%	.	14%	?
